# In PubChem BioAssay (NCATS):
# Results filed as inconclusive are left out. Where a structure was tested more than once in an assay, its records may differ in their call. Activity calls are given as the source filed them. Unless noted, calls follow the shape of the dose curve; as a rule, active = well fitted curve in the direction sought with a large enough effect; inconclusive = small, poorly fitted or top-dose-only effect, or another doubt; inactive = no such curve, though single readings can be large; an effect the other way counts as inactive or inconclusive.
# Assays:
# [1] = molecular target: Cytochrome P450 3A4 (Homo sapiens) (UniProt P08684); experiment: qHTS Assay for Inhibitors and Substrates of Cytochrome P450 3A4 (AID 884); also: nearly all actives have a fitted effect of over 50% in size; also: potency is read from the fitted curve at half-maximal effect
# Sequence of Cytochrome P450 3A4 (Homo sapiens) (P08684 whole entry, looked up): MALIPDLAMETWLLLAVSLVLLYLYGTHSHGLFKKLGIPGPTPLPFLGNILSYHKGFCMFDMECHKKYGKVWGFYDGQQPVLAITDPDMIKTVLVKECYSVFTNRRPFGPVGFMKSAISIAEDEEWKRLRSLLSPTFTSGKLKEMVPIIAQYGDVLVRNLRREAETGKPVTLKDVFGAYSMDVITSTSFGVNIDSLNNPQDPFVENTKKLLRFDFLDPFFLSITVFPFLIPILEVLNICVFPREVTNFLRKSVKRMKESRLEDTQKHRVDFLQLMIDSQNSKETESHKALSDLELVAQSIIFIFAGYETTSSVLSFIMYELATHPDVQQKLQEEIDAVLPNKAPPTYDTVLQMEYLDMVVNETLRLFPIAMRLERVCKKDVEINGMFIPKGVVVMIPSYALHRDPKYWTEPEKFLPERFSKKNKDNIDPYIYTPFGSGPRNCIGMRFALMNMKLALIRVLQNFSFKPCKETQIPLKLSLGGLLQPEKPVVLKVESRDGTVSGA
# Outline: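 20 nM human CYP3A4 with 25 uM Luciferin-PPXE (at KM) in 200 mM KPO4, preincubated 10 min with compound; NADPH regeneration started a 60 min RT reaction. Luciferin detected by luminescence, normalized to 57 uM ketoconazole as full inhibition.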
# [2] = molecular target: Cytochrome P450 2C19 (Homo sapiens) (UniProt P33261); experiment: qHTS Assay for Inhibitors and Substrates of Cytochrome P450 2C19 (AID 899); also: nearly all actives have a fitted effect of over 60% in size; also: potency is read from the fitted curve at half-maximal effect
# Sequence of Cytochrome P450 2C19 (Homo sapiens) (P33261 whole entry, looked up): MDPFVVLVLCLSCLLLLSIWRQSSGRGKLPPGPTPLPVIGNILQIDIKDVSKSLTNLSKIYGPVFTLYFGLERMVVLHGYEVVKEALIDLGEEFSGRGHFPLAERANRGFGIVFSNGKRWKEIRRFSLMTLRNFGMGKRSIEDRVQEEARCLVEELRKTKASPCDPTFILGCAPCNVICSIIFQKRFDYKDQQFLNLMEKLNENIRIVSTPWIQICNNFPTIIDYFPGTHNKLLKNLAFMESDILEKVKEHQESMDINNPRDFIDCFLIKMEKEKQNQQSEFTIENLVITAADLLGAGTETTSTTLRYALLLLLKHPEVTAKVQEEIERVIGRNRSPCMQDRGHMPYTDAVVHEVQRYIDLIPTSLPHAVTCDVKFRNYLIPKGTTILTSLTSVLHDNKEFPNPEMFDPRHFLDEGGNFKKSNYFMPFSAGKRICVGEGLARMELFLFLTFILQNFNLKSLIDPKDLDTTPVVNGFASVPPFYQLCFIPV
# Outline: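 5 nM human CYP2C19 with 10uM Luciferin-H EGE (at KM) in 50mM KPO4, compound preincubated 10 min at 37C, then NADPH regeneration for 60 min at 37C. Luciferin read by luminescence after detection reagent; normalized to 57uM ketoconazole as full inhibition.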
# [3] = Confirmation and Secondary Assay for Modulators of Hemoglobin Beta Chain Splicing at IVS2 654 locus (AID 910);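 also: HeLa cells stably carrying EGFP split by mutant beta-globin IVS2-654 intron; % of control where 0% means no effect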
# Outline: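 HeLa cells stably expressing EGFP interrupted by β-globin IVS2-654 intron, seeded overnight in Opti-MEM/2% FCS, then treated 2 days at 37 °C. Restored splicing read as total peak GFP intensity per well by laser scanning cytometry (488 nm excitation, 500–520 nm emission); 500 nM antisense PNA as control.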
# [4] = qHTS Assay for Identification of Small Molecule Agonists for Hypoxia Response Element Signaling Pathway (AID 914; active = well fitted activation curve with a large enough effect in the signal ratio, with a control signal flat, not every such curve was filed as active; the % refers to the signal ratio; also: potency is read from the fitted curve at half-maximal effect; as to activation: % of control where 0% means no effect); settings: ME-180 (cervical carcinoma) HRE-bla reporter, beta-lactamase ratio, CoCl2, 17 h; activation: stronger effect = higher value
# Outline: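 qHTS titration; ME-180 HRE-bla cells; EC50 CoCl2 co-treatment, 17 h at 37 degrees Celsius; CCF4 dye, ex 405nm, em 460nm and 530nm; %Activity from ratio; AC50.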
# [5] = Confirmation and Secondary Assay for Modulators of Hemoglobin Beta Chain Splicing at IVS2 705 locus (AID 930);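 also: HeLa cells stably expressing the EGFP-705 splicing reporter; GFP fluorescence per well restored by corrected splicing of the IVS2-705 intron in EGFP; series mostly up to about 46 µM; % of control where 0% means no effect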
# Outline: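 Secondary splice-site specificity test uses HeLa expressing CMV-driven EGFP interrupted by IVS2-705; cells were treated 2 days at 37C with 500 nM antisense PNA as positive control.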
# [6] = molecular target: DNA dC->dU-editing enzyme APOBEC-3G (Homo sapiens) (UniProt Q9HC16); experiment: qHTS for inhibitors of Vif-A3G interactions: Validation (AID 588379); also: 0% is about no effect
# Sequence of DNA dC->dU-editing enzyme APOBEC-3G (Homo sapiens) (Q9HC16 whole entry, looked up): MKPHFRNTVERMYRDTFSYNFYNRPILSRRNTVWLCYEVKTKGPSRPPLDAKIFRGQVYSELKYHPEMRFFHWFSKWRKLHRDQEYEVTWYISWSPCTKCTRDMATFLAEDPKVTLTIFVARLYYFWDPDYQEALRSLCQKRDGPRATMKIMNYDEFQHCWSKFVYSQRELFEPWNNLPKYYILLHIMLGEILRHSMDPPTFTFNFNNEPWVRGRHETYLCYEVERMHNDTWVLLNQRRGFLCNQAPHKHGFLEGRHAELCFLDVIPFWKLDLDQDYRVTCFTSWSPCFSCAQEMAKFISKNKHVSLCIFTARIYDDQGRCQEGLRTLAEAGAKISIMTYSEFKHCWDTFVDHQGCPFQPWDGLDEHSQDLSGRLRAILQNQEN
# Outline: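 HeLa cells stably expressing Vif and A3G-eYFP, 700 cells/well, incubated overnight at 37 deg C, then exposed to compound overnight at 37 deg C. Inhibition of Vif-mediated degradation read as increased yellow fluorescence (Ex 488/Em 500-530) by laser-scanning cytometry.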
# [7] = molecular target: Cytochrome P450 2D6 (Homo sapiens) (UniProt P10635); experiment: qHTS Assay for Inhibitors and Substrates of Cytochrome P450 2D6 (AID 891); also: nearly all actives have a fitted effect of over 60% in size; also: potency is read from the fitted curve at half-maximal effect
# Sequence of Cytochrome P450 2D6 (Homo sapiens) (P10635 whole entry, looked up): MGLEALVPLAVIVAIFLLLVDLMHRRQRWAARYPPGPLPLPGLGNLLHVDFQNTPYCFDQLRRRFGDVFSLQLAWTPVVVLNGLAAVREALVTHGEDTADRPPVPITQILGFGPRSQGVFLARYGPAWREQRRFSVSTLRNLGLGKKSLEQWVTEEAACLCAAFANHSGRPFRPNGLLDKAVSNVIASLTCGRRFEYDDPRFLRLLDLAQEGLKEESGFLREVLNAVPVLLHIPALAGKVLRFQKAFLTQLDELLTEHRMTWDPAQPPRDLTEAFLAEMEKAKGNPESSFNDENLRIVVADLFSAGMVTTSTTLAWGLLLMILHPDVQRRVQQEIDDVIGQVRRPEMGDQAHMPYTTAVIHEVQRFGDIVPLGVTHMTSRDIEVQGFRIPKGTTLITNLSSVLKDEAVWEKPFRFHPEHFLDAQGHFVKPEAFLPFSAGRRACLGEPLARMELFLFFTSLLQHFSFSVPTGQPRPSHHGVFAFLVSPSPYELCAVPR
# Outline: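 Human CYP2D6 (5 nM) with 30 uM Luciferin-ME EGE (at Km) in 100 mM KPO4, compound preincubated 10 min, then NADPH regeneration system for 60 min at room temperature. Luciferin read by luminescence; normalized to 1.43 uM quinidine.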
# [8] = molecular target: Cytochrome P450 2C9 (Homo sapiens) (UniProt P11712); experiment: qHTS Assay for Inhibitors and Substrates of Cytochrome P450 2C9 (AID 883); also: potency is read from the fitted curve at half-maximal effect; nearly all actives have a fitted effect of over 60% in size
# Sequence of Cytochrome P450 2C9 (Homo sapiens) (P11712 whole entry, looked up): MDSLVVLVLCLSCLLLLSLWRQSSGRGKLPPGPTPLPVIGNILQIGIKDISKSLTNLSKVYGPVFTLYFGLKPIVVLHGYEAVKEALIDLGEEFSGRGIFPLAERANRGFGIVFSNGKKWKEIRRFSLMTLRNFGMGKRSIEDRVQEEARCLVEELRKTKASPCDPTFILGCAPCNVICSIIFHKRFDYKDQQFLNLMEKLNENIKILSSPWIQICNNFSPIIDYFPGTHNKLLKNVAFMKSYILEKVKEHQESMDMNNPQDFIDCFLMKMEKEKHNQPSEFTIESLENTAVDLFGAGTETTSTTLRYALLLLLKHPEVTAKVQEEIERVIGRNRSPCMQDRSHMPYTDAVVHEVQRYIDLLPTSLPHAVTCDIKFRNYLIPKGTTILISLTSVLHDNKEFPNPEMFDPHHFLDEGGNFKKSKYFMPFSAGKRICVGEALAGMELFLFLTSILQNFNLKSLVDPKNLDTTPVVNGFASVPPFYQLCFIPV
# Outline: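 Human CYP2C9 (10nM) with Luciferin-H at 100uM (its KM) in 25mM KPO4; compound preincubated 10 min at 37C, then NADPH regeneration for 60 min at 37C. Luciferin read by luminescence after detection reagent; normalized to 57uM sulphaphenazole as full inhibition.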
compound,measurement,setting,value
CS(=O)(=O)Nc1cccc(-c2ccc3ncnc(NCc4cccnc4)c3c2)c1,Potency,[1],398 nM (active)
same,Potency,[2],0.0501 µM (active)
same,Potency,[3],inactive
same,activation,[4],-27.3% (inactive)
same,outcome,[5],inactive
CN(C)c1ncc2nc(CCc3ccccc3)c(=O)n(Cc3ccc(F)cc3)c2n1,Potency,[2],0.794 µM (active)
COc1ccc(-n2c(=O)c(-c3ccc(Cl)cc3)nc3cnc(N(C)C)nc32)cc1,Potency,[4],3160 nM (active)
COc1ccccc1CNc1nc(-c2ccc3c(c2)OCO3)nc2ccccc12,Potency,[1],1260 nM (active)
same,Potency,[2],3.16 µM (active)
COc1cccc(Cn2c(=O)c(-c3ccc(F)cc3)nc3cnc(N4CCOCC4)nc32)c1,Potency,[2],inactive
same,Potency,[4],3160 nM (active)
O=C(O)c1cc(=O)c2cccc(O)c2[nH]1,Potency,[1],inactive
same,outcome,[5],inactive
O=C(c1cnccn1)N1CCC2(CC1)CN(c1ccccn1)C2,Potency,[1],inactive
CS(=O)(=O)Nc1cccc(-c2ccc3ncnc(Nc4ccc(F)cc4)c3c2)c1,Potency,[1],7940 nM (active)
same,Potency,[3],inactive
same,outcome,[5],inactive
COc1ccc(Oc2ncc3nc(-c4ccc(F)cc4)c(=O)n(C)c3n2)cc1,Potency,[1],3980 nM (active)
same,activation,[4],16.5% (inactive)
COCCNc1nc(-c2ccccc2C)nc2ccccc12,outcome,[5],inactive
CN(C)c1ncc2nc(-c3cc(F)cc(F)c3)c(=O)n(Cc3cccs3)c2n1,Potency,[2],inactive
same,Potency,[4],126 nM (active)
COc1ccc(CNc2ccnc(-c3cccc(C#N)c3)n2)c(OC)c1,Potency,[1],2000 nM (active)
same,Potency,[2],3.98 µM (active)
same,activation,[4],-5.53% (inactive)
CN(C)c1ncc2nc(-c3cccs3)c(=O)n(C3CC3)c2n1,Potency,[4],3980 nM (active)
COc1cc(/C=C\c2ccc(OC)cc2OC)cc(OC)c1,Potency,[2],inactive
same,outcome,[6],inactive
Cn1cccc1C(=O)N1CCC2(CC1)CN(c1cccc(-c3ccccc3)c1)C2,Potency,[1],inactive
COc1cccc(-c2cc(NCc3ccc(OC)cc3OC)ncn2)c1,Potency,[1],2510 nM (active)
same,Potency,[2],5.01 µM (active)
same,activation,[4],1.95% (inactive)
N#C/C(=C\c1ccc(O)c(O)c1)C(=O)OCCc1cccs1,Potency,[2],6.31 µM (active)
same,outcome,[6],inactive
Cc1c(CC(C)(C)C(=O)O)n(Cc2ccc(Cl)cc2)c2ccc(F)cc12,Potency,[7],inactive
same,Potency,[2],316 nM (active) and inactive
same,outcome,[6],inactive
COC(=O)N1CCC2(CC1)CCN(c1cccc(-c3ccccc3)c1)CC2,Potency,[1],inactive
c1csc(CNc2ccnc(-c3ccc4c(c3)OCO4)n2)c1,Potency,[7],501 nM (active)
same,Potency,[2],5.01 µM (active)
O=c1c(-c2cc(F)cc(F)c2)nc2cnc(N3CCOCC3)nc2n1-c1ccccc1,Potency,[4],2510 nM (active)
COC(=O)C1=C(C)NC(C)=C(C(=O)OCCSc2ccccc2)[C@@H]1C,Potency,[8],3160 nM (active)
same,Potency,[2],0.199 µM (active)
same,outcome,[6],inactive
COc1ccc(C(=O)N2CCC[C@@]3(CCN(Cc4cc(C(F)(F)F)cc(C(F)(F)F)c4)C3)C2)cc1,Potency,[1],3160 nM (active)
c1ccc(CNc2ccnc(-c3ccc4c(c3)OCO4)n2)cc1,Potency,[1],794 nM (active)
same,Potency,[7],1580 nM (active)
same,Potency,[2],2 µM (active)
same,Potency,[3],inactive
same,outcome,[5],inactive
CN(C)c1ncnc2ccc(-c3ccccc3C(F)(F)F)cc12,Potency,[2],3.98 µM (active)
O=c1c(-c2ccc(F)c(F)c2)nc2cncnc2n1Cc1ccccc1Cl,Potency,[8],5010 nM (active)
same,Potency,[2],6.31 µM (active)
COc1cccc(-c2nccc(NCc3cccs3)n2)c1,Potency,[1],5010 nM (active)
same,Potency,[7],316 nM (active)
COc1ccc(CNc2nc(-c3ccc4c(c3)OCO4)nc3ccccc23)c(OC)c1,Potency,[1],1260 nM (active)
same,Potency,[2],7.94 µM (active)
COCCn1c(=O)c(-c2cc(F)cc(F)c2)nc2cnc(Nc3cccc(OC)c3)nc21,Potency,[1],7940 nM (active)
COc1ccccc1CNc1nc(-c2cccc(C#N)c2)nc2ccccc12,Potency,[2],3.98 µM (active)
COc1ccc(CNc2ncncc2-c2ccccc2C)c(OC)c1,Potency,[2],1.58 µM (active)
COc1ccc(CNc2ncncc2-c2ccccc2C(F)(F)F)c(OC)c1,Potency,[1],316 nM (active)
same,Potency,[7],398 nM (active)
same,Potency,[2],1.58 µM (active)
